{"source": "PubChem BioAssay (NCATS)", "data": [{"assay": "qHTS profiling for inhibitors of Plasmodium falciparum (HB3) proliferation (AID 743324);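 note: 100% = DMSO vehicle wells and 0% = artemisinin-treated control wells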", "settings": "Plasmodium falciparum HB3 blood-stage proliferation; at 28.7 µM (top of the series)", "method_in_brief": "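P. falciparum HB3 grown in erythrocytes (0.3% parasitemia, 2.5% hematocrit final) with compound for 72 h at 37 C, 5% CO2. Parasite DNA detected by SYBR Green after saponin/triton lysis overnight; normalized to 0.29 uM artemisinin and DMSO.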", "units": {"remaining proliferation (% of control), lower = more inhibition": "%"}, "values": [{"smiles": "CCCC[C@@H]1C[C@@H](C(=O)NC([C@H](C)Cl)[C@H]2O[C@H](S)[C@H](O)[C@@H](O)[C@@H]2O)N(C)C1", "note": "(stereo partly drawn)", "remaining proliferation (% of control), lower = more inhibition": 31.5}, {"smiles": "O=CN(O)CCCP(=O)(O)O", "remaining proliferation (% of control), lower = more inhibition": 14.2}, {"smiles": "O=C([C@@H](Cc1ccc(O[S+](=O)([O-])c2cccc3cccnc23)cc1)N[S+](=O)([O-])c1cccc2cccnc12)N1CCN(c2ccccc2)CC1", "remaining proliferation (% of control), lower = more inhibition": 1.75}, {"smiles": "CO[C@@]12[C@H](COC(N)=O)C3=C(C(=O)C(C)=C(N)C3=O)N1C[C@H]1N[C@H]12", "remaining proliferation (% of control), lower = more inhibition": -0.956}, {"smiles": "Cc1nc2c(C#N)cccc2n1-c1ccc(C(=O)NC2CC2)s1", "remaining proliferation (% of control), lower = more inhibition": 1.16}, {"smiles": "C[C@H]1Cc2c([nH]c3cc(Cl)c(F)cc23)[C@@]2(N1)C(=O)Nc1ccc(Cl)cc12", "remaining proliferation (% of control), lower = more inhibition": 0.369}, {"smiles": "CCN(CC)CCOc1ccc2c(=O)c3ccc(Cl)cc3n(CCN(CC)CC)c2c1", "remaining proliferation (% of control), lower = more inhibition": -0.0504}, {"smiles": "CCOc1ccc(F)cc1C1(O)C(N)=Nc2ccc(Cl)cc21", "note": "(stereo not drawn)", "remaining proliferation (% of control), lower = more inhibition": 1.54}]}]}
